Results published in PubChem BioAssay AID2320 (National Center for Advancing Translational Sciences (NCATS), 2010).
Records with an inconclusive call do not appear. Values without a mark were called inactive. Activity calls are given as the source filed them. The call rests on the fitted dose curve.

experiment: A qHTS for Small Molecule Inhibitors of Shiga Toxin (Confirmatory); conditions: Cell-based Shiga toxin protection reporter assay; series mostly up to 38.3 µM; activity, positive = inhibition of toxin: at the top concentration; further: nearly all actives have a fitted effect of over 75% in size; on activity, positive = inhibition of toxin: 0% is about no effect
Potency means the concentration at half of the fitted maximal effect.

Row | SMILES | activity, positive = inhibition of toxin [%] | Potency
1 | Nc1nc(-c2nn(Cc3ccccc3F)c3ncccc23)ncc1C1CC1 | 13.7 | 
2 | Cc1ccc2c(N)[nH]nc2n1 | -50.9 | 
3 | CC(=O)Nc1cccc(NC(=O)CSc2nc3ccccc3o2)c1 | -0.494 | 
4 | CCOc1ccccc1NC(=O)CCS(=O)(=O)c1cccs1 | -34.2 | 
5 | CSc1nc2ccc(N3C(=O)C4CCCCC4C3=O)cc2s1 (centres undefined) | 29.6 | 
6 | COc1ccc2nc(SCC(=O)Nc3ccc4c(c3)CCC4)[nH]c2c1 | 41.5 | 
7 | O=C(Nc1nnc(S(=O)(=O)N2CCOCC2)s1)c1cccc(Br)c1 |  | 20 µM (active)
8 | Cc1cc(C)n(-c2nc(SCCN(C)C)c3c4c(sc3n2)COC(C)(C)C4)n1 | -33.6 | 
9 | Cc1ccc(-c2nnc(SCC(=O)NC3CCCC3)n2C)cc1 | -30.6 | 
10 | COC(=O)c1ccc(NC(=O)Cc2ccc(F)cc2)cc1 |  | 5.65 µM (active)
11 | COc1ccc(CNCC(=O)Nc2sccc2C#N)cc1 |  | 20 µM (active)
12 | Cc1oncc1-c1csc(-c2ccccc2Cl)n1 |  | 7.98 µM (active)
13 | COCCCNC(=O)c1cn(C)c(=O)c2c1c1ccccc1n2C | -30.2 | 
14 | Cc1cnc(NC(=O)c2c(Cl)cnn2C)s1 | 24.6 | 
15 | COc1ccc(NC(=O)c2cccnc2Nc2ccc(OC)cc2)cc1 | 49.4 | 
16 | O=C(Sc1cccc2cccnc12)c1ccccc1Br |  | 8.95 µM (active)
17 | COc1ccccc1C(=O)Nc1nnc(SCC(=O)Nc2ccc3c(c2)oc2ccccc23)s1 |  | 3.18 µM (active)
18 | CCOC(=O)c1cnc2c(-c3cccc(Br)c3)cnn2c1C |  | 3.56 µM (active)
19 | O=C(c1cc2c(s1)-c1ccccc1OC2)N1CCN(c2ccccc2)CC1 | -19.8 | 
